For six compounds, growth results are on record in the supplement of paper PMC9262897, “Low-cost anti-mycobacterial drug discovery using engineered E. coli” (Nature Communications, 2022).

Common to all, as to assay: growth (OD600 after 10 h); higher = more growth (less inhibition)
In assay [1] the test system is E. coli TESEC Alr+ wild-type control. Conditions: compound 0.1 mM; raw OD600 reference: median of DMSO wells 0.241, cell-free background 0.041. How it is done: (§1)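 TESEC Mtb Alr E. coli, or the Alr+ wild-type control, in 384-well plates with Prestwick library compounds at 0.1 mM and 1% DMSO, across arabinose induction levels of 1E3 to 1E7 nM. Growth is read as OD600 after 10 h at 37 °C in triplicate biological replicates.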

Assay [2] relates to E. coli TESEC Mtb Alr. The conditions noted are these: compound 0.1 mM. How it is done: as §1
The test system of another assay is E. coli TESEC Mtb Asd. Conditions: compound 0.1 mM. The method, then: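 TESEC E. coli strains in which the native enzyme is deleted and replaced by arabinose-inducible Mtb Asd, DapB, CysH or TrpD, each grown in its selective medium. Strains were screened against the Prestwick library at 0.1 mM and 1% DMSO in 384-well format at low and high arabinose induction. Growth is read as OD600 after 10 h in triplicate.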

Assay [3] deals with E. coli TESEC Alr+ wild-type control. The conditions noted are these: compound 0.1 mM; raw OD600 reference: median of DMSO wells 0.49, cell-free background 0.052. The method, then:
(§2)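 TESEC Mtb Alr E. coli (ΔaraC ΔtolC ΔentC Δalr ΔdadX, arabinose-inducible Mtb Alr) or the Alr+ wild-type control strain, grown in defined M9-fructose medium without D-alanine in 96-well plates with Prestwick library compounds at 0.1 mM and 1% DMSO. Low Alr induction is 0.1 µM arabinose and high induction is 10 mM arabinose.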

Assay [4] has as its system E. coli TESEC Mtb Alr. Conditions: compound 0.1 mM. The method, then:
as §2
The source holds these as a separate data set.

Setting [5] is: arabinose 1000 nM, raw OD600 reference: median of DMSO wells 0.294, cell-free background 0.041.
[6] abbreviates: arabinose 10000 nM, raw OD600 reference: median of DMSO wells 0.264, cell-free background 0.041.
[7] abbreviates: arabinose 100000 nM, raw OD600 reference: median of DMSO wells 0.201, cell-free background 0.041.
[8] abbreviates: arabinose 1000000 nM, raw OD600 reference: median of DMSO wells 0.193, cell-free background 0.041.
Setting [9] is: arabinose 10000000 nM, raw OD600 reference: median of DMSO wells 0.146, cell-free background 0.041.
Setting [10] is: arabinose induction (level): High, raw OD600 reference: median of DMSO wells 0.331, cell-free background 0.041.
Setting [11] is: arabinose induction (level): Low, raw OD600 reference: median of DMSO wells 0.417, cell-free background 0.041.
The mark [12] stands for this setting: arabinose 100 nM, raw OD600 reference: median of DMSO wells 0.413, cell-free background 0.052.
[13] abbreviates: arabinose 10000000 nM, raw OD600 reference: median of DMSO wells […], cell-free background 0.052.

Molecules are shown by their SMILES. Where a name gives a salt, the structure may show the parent alone. ± gives the standard deviation of the averaged measurements.

As for `C[C@]12CC[C@@H]3c4ccc(OS(=O)(=O)O)cc4CC[C@H]3[C@@H]1CCC2=O` [Estropipate], the growth was 0.229 ± 0.0082 in assay [1]; 0.277 ± 0.011 in the assay on E. coli TESEC Mtb Alr [2] (setting [5]); 0.251 ± 0.0064 in the assay with E. coli TESEC Mtb Alr [2] (setting [6]); 0.177 ± 0.011 in the assay on E. coli TESEC Mtb Alr [2] (setting [7]); 0.151 ± 0.011 with E. coli TESEC Mtb Alr [2] (setting [8]); 0.127 ± 0.0018 with E. coli TESEC Mtb Alr [2] (setting [9]). In addition, the growth in the assay with E. coli TESEC Mtb Asd (setting [10]) was determined as 0.301 ± 0.023; in the assay on E. coli TESEC Mtb Asd (setting [11]), 0.413 ± 0.039; in assay [3] it was 0.534 ± 0.11; in the assay on E. coli TESEC Mtb Alr [4] (setting [12]), 0.41 ± 0.0049; with E. coli TESEC Mtb Alr [4] (setting [13]), 0.267 ± 0.0063.

For the compound `COc1cc([C@@H]2c3cc4c(cc3[C@@H](O[C@@H]3O[C@@H]5CO[C@@H](C)O[C@H]5[C@H](O)[C@H]3O)[C@H]3COC(=O)[C@H]23)OCO4)cc(OC)c1O` [Etoposide], the growth in assay [1] is 0.0715 ± 0.0031; in the assay with E. coli TESEC Mtb Alr [2] (setting [5]), 0.0527 ± 0.0019; in the assay on E. coli TESEC Mtb Alr [2] (setting [6]) it was 0.04273 ± 0.00025; in the assay with E. coli TESEC Mtb Alr [2] (setting [7]), 0.0604 ± 0.0031; in the assay with E. coli TESEC Mtb Alr [2] (setting [8]), 0.0501 ± 0.00056; in the assay on E. coli TESEC Mtb Alr [2] (setting [9]) it was 0.1106 ± 0.0011. For the same compound, the growth was 0.112 ± 0.015 in the assay on E. coli TESEC Mtb Asd (setting [10]); 0.0831 ± 0.013 with E. coli TESEC Mtb Asd (setting [11]); 0.142 ± 0.0036 in assay [3]; 0.129 ± 0.02 in the assay on E. coli TESEC Mtb Alr [4] (setting [12]); 0.0985 ± 0.018 in the assay on E. coli TESEC Mtb Alr [4] (setting [13]).

`CCC(C)(C)C(=O)O[C@H]1C[C@@H](C)C=C2C=C[C@H](C)[C@H](CC[C@@H]3C[C@@H](O)CC(=O)O3)[C@H]21` [Simvastatin]: the growth in assay [1] was 0.198 ± 0.017; in the assay on E. coli TESEC Mtb Alr [2] (setting [5]), 0.201 ± 0.015; with E. coli TESEC Mtb Alr [2] (setting [6]), 0.161 ± 0.0024; in the assay with E. coli TESEC Mtb Alr [2] (setting [7]), 0.113 ± 0.0033; in the assay on E. coli TESEC Mtb Alr [2] (setting [8]) it was 0.053 ± 0.0021; in the assay with E. coli TESEC Mtb Alr [2] (setting [9]) it was 0.0742 ± 0.004. Also, the growth in the assay with E. coli TESEC Mtb Asd (setting [10]) stood at 0.0906 ± 0.015; in the assay with E. coli TESEC Mtb Asd (setting [11]) it was 0.197 ± 0.023; in assay [3], 0.311 ± 0.016; with E. coli TESEC Mtb Alr [4] (setting [12]) it was 0.392 ± 0.014; in the assay with E. coli TESEC Mtb Alr [4] (setting [13]), 0.0705 ± 0.023.

Regarding `CN1CCCN=C1/C=C/c1cccc(O)c1` [Oxantel pamoate], the growth in assay [1] stood at 0.216 ± 0.016; with E. coli TESEC Mtb Alr [2] (setting [5]), 0.303 ± 0.013; in the assay on E. coli TESEC Mtb Alr [2] (setting [6]), 0.236 ± 0.0088; with E. coli TESEC Mtb Alr [2] (setting [7]), 0.226 ± 0.039; in the assay with E. coli TESEC Mtb Alr [2] (setting [8]), 0.141 ± 0.0019; with E. coli TESEC Mtb Alr [2] (setting [9]), 0.189 ± 0.0049. Besides, the growth in the assay on E. coli TESEC Mtb Asd (setting [10]) is 0.282 ± 0.051; in the assay with E. coli TESEC Mtb Asd (setting [11]), 0.258 ± 0.009; in assay [3], 0.496 ± 0.038; in the assay on E. coli TESEC Mtb Alr [4] (setting [12]), 0.405 ± 0.011; with E. coli TESEC Mtb Alr [4] (setting [13]) it was 0.326 ± 0.013.

Turning to `O=C(O)CCC(=O)Nc1ccc(S(=O)(=O)Nc2nccs2)cc1` [Succinylsulfathiazole], the growth in assay [1] worked out at 0.257 ± 0.0064; with E. coli TESEC Mtb Alr [2] (setting [5]), 0.328 ± 0.017; in the assay with E. coli TESEC Mtb Alr [2] (setting [6]), 0.264 ± 0.0094; in the assay with E. coli TESEC Mtb Alr [2] (setting [7]), 0.21 ± 0.018; in the assay with E. coli TESEC Mtb Alr [2] (setting [8]), 0.18 ± 0.0018; in the assay on E. coli TESEC Mtb Alr [2] (setting [9]), 0.157 ± 0.0071. Further, the growth with E. coli TESEC Mtb Asd (setting [10]) was 0.447 ± 0.027; with E. coli TESEC Mtb Asd (setting [11]), 0.432 ± 0.04; in assay [3] it was 0.455 ± 0.037; in the assay on E. coli TESEC Mtb Alr [4] (setting [12]), 0.4084 ± 0.0019; in the assay on E. coli TESEC Mtb Alr [4] (setting [13]), 0.317 ± 0.014.

As to `CCOC(=O)[C@@](C)(N)Cc1ccc(O)c(O)c1` [Methyldopate hydrochloride], the growth in assay [1] amounted to 0.106 ± 0.0036; with E. coli TESEC Mtb Alr [2] (setting [5]), 0.159 ± 0.008; in the assay with E. coli TESEC Mtb Alr [2] (setting [6]) it was 0.185 ± 0.011; with E. coli TESEC Mtb Alr [2] (setting [7]) it was 0.116 ± 0.0072; in the assay on E. coli TESEC Mtb Alr [2] (setting [8]), 0.0901 ± 0.0019; in the assay with E. coli TESEC Mtb Alr [2] (setting [9]), 0.116 ± 0.0018. The growth in the assay on E. coli TESEC Mtb Asd (setting [10]) is 0.163 ± 0.024; with E. coli TESEC Mtb Asd (setting [11]), 0.276 ± 0.13; in assay [3], 0.469 ± 0.013; in the assay with E. coli TESEC Mtb Alr [4] (setting [12]) it was 0.405 ± 0.021; in the assay with E. coli TESEC Mtb Alr [4] (setting [13]) it was 0.339 ± 0.022.
